# Assay outcomes: PubChem BioAssay, National Center for Advancing Translational Sciences (NCATS)
# Shiga inhibitor = inhibitors of Shiga toxin in Vero cells; AID 2315; actives 9.2% (n = 290,000); inhibition, % at 38.7 µM; Vero cells, Shiga toxin protein synthesis inhibition reporter; in the data active = inhibition mostly above about 28%, no sharp cut-off; inactive = mostly below about 43%; note: 0% is about no effect
# Pf growth 96h = P. falciparum growth inhibition at 96 hour, primary screen for plastid delayed-death inhibitors | Potency, µM (top dose mostly 28.7 µM), for inactives: at the top dose activity change, negative = inhibition, hits mostly inhibitors | AID 504834 | actives 6.9% (n = 320,000) | P. falciparum luciferase reporter growth, 96 h; note: potency is the fitted concentration of half-maximal effect; % is set by controls: 0 for no effect and ±100 for the full control effect
#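 P. falciparum expressing integrated firefly luciferase, in erythrocytes at 2% hematocrit, 0.05% parasitemia, incubated with compounds 96 h at 37 C, 5% CO2. Growth inhibition read as loss of luminescence; two-generation exposure targets delayed-death apicoplast inhibitors.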
# Cycloheximide cs = counter-screen for Shiga toxin inhibitors: cycloheximide protein synthesis inhibition | cell reporter, cycloheximide protein synthesis inhibition counterscreen | max response, % | actives 12% (n = 300,000); in the data active = max response mostly above about 13%, no sharp cut-off; inactive = mostly below about 14%; note: read at 38.3 µM for the half of the compounds with a filed dose; 0% is about no effect
# LASV entry inh = inhibitors of Lassa virus binding or cell entry | Lassa virus pseudotype entry inhibition, cell reporter | Potency, µM (series often up to 37.9 µM), for the others: top-dose activity change, negative = inhibition, hits mostly inhibitors | actives 1.2% (n = 300,000); calls by dose curve; tested in HEK293 cells; note: potency is the fitted concentration of half-maximal effect; % is set by controls: 0 for no effect and ±100 for the full control effect; nearly all actives have a fitted effect of over 50% in size
# Pf growth 48h = P. falciparum growth inhibition at 48 hours (one generation) | actives 5.9% (n = 310,000) | AID 504832 | P. falciparum luciferase growth in erythrocytes, 48 h | Potency, µM (top dose mostly 28.7 µM), without a hit: at the highest dose activity change, negative = inhibition, hits mostly inhibitors; note: potency is the fitted concentration of half-maximal effect; % is set by controls: 0 for no effect and ±100 for the full control effect
#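 A one-generation exposure of luciferase-tagged malaria parasites in RPMI 1640/Albumax erythrocyte culture, 37 C and 5% CO2. Inhibition is inferred from decreased luminescence after adding detection reagent.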
# MARV entry inh = Marburg virus entry inhibition; Marburg virus pseudotyped entry inhibition, cell reporter; Potency, µM (series often up to 37.8 µM), without a hit: top-dose activity change, negative = inhibition, hits mostly inhibitors; actives 1.8% (n = 300,000); calls by dose curve; tested in HEK293 cells; note: potency is the fitted concentration of half-maximal effect; % is set by controls: 0 for no effect and ±100 for the full control effect
# Starred values were filed as active, the others as inactive; i = inactive; ? = inconclusive; nt = no result given; + = active, no number; ! = not confirmed by another sample; [ ] = dose if it differs, or a comment. The list is not random: actives were taken first. Their share in the collection is about 19%. Unless noted, calls come from the whole dose curve; as a rule, active = well fitted inhibition curve with a large enough effect; inconclusive = small, poorly fitted or top-dose-only effect, or another doubt; inactive = no such curve, though single readings can be large or run the other way.
SMILES,Shiga inhibitor,Pf growth 96h,Cycloheximide cs,LASV entry inh,Pf growth 48h,MARV entry inh
CCOC(=O)c1ccc(NC(=O)CCc2nc(-c3ccc(Cl)cc3)no2)cc1,9,?,-2,?,?,?
CS(=O)(=O)Nc1nc2n(n1)C(c1ccccc1)C=C(c1ccc(Br)cc1)N2 (stereo not given),-4,-3%,-1,4%,-7%,5%
CCOC(=O)/C(N=Nc1ccc2c(c1)OCO2)=C(\C)O,92*,224%,51*,nt,400%,?
CCC1CN(C(=O)NCc2ccc(C)cc2)c2cc(Cl)ccc2O1 (stereo not given),-1,-8%,5,6%[46.1 µM],-22%,nt
CCCCC(=O)NC(c1ccccc1OC)c1ccc2cccnc2c1O (stereo not given),2,2.1µM*,-1,nt,1.9µM*,nt
CCS(=O)(=O)N1CCc2cc(C(=O)Nc3cccc(Cl)c3C)ccc21,nt,nt,nt,22%[46.1 µM],nt,6%[46.1 µM]
CC1(C(=O)NNC(=O)C2CCCCC2)CC1(Cl)Cl (stereo not given),10,11%,-2,-11%,15%,12%[46.1 µM]
Cn1c(CCN2CCN(c3ccccn3)CC2)nc2cc(NS(=O)(=O)c3ccc(Cl)cc3)ccc21,-8,10µM*,5,nt,9.3µM*,nt
CCCOc1ccc(C(=O)C(CN2CCOCC2)c2ccccc2)cc1 (stereo not given),16,-20%,9,?,?,16µM*
Cc1cccnc1NC(=O)CNC(=O)c1sc2ccccc2c1Cl,nt,45%,nt,nt,77%,nt
CCC1CCCCN1S(=O)(=O)c1ccc(NC(=O)CSc2ncccc2C(=O)O)cc1 (stereo not given),18,30%,9,0%,-3%,-9%
CCCC[N+]12CCC(CC1)C(C(O)(c1ccccc1)c1ccccc1)C2 (stereo not given),11,10µM*,-1,12%[46.1 µM],?,4%[46.1 µM]
O=C(/C=C/c1ccco1)NC(=S)Nc1cccc(-c2nc3ccccc3o2)c1,5,17%,9,-28%,60%,?
O=C(Nc1ccc(F)cc1)c1ccc(CN2CCc3ccccc3C2)cc1,7,?,-2,nt,-30%,nt
CCCN(C(=O)COC(=O)c1[nH]c(C)c(C(=O)OC)c1C)c1c(N)n(Cc2ccccc2)c(=O)[nH]c1=O,nt,?,nt,-31%,15µM*,-16%[46.1 µM]
Cc1ccccc1OCCSc1nc(N(C)C)nc(N(C)C)n1,-6,?,-3,17%,-21%,?
O=C(Nc1cccc(F)c1)N(Cc1ccc(Cl)cc1)CC(O)C(F)(F)F (stereo not given),11,2.6µM*,1,?,8.3µM*,?
COc1ccc(CCNC(=S)Nc2ccccc2)cc1,3,?,15,nt,10µM*,nt
CC(C)c1ccc(NC(=O)c2snc3ccc(Cl)cc23)cc1,74*,-94%,39*,?,63%,?
C/C(Cn1cnc([N+](=O)[O-])n1)=N/NC(=O)COc1c(Cl)cc(Cl)cc1Cl,-10,41%,13,2%,-3%,11%
CCOC(=O)N1CCN(Cc2cccs2)CC1,-15,-9%,1,-24%,21%,35%
CCOC(=O)c1c(C)c(C(=O)NCc2cccnc2)c(C)n1CC,1,3.7µM*,-3,-2%,-2%,1%
C#CCOCCOCCOCCNc1nc(N2CCN(C(=O)[C@H]([C@@H](C)CC)n3cc([C@@H](N)CC(C)C)nn3)CC2)nc(N2CCN(C(=O)[C@H]([C@@H](C)CC)n3cc([C@@H](N)CC(C)C)nn3)CC2)n1,1,1.9µM*,2,nt,1.7µM*,nt
Cc1csc(NC(=O)c2cccc(S(=O)(=O)N3CCCCC3)c2)n1,-9,?,-2,-30%,?,-52%
COc1ccc(CC(=O)Nc2ccc(-c3csc(C)n3)cc2)cc1,35,nt,13,11%,15%,3%
SMILES,Shiga inhibitor,Pf growth 96h,Cycloheximide cs,LASV entry inh,Pf growth 48h,MARV entry inh
O=C(c1ccc2c3c(cccc13)CC2)C1CCCN(Cc2cccnc2)C1 (stereo not given),-21,?,-1,10%,1.7µM*,-22%[46.1 µM]
Cc1ccc(-n2nc3ccc(N)cc3n2)c(C)c1,nt,1.7µM*,17*,nt,98%,nt
O=C(COC(=O)c1ccc2c(c1)OCCO2)Nc1ccc(F)cc1F,nt,nt,nt,1%,nt,29%
COc1cc(OC)cc(C(=O)Nc2ccccc2-c2nc3ccccc3s2)c1,nt,nt,nt,-6%[46.1 µM],nt,nt
O=C(NCC1CCCO1)c1ccc2c(c1)OCO2 (stereo not given),27,5%,10,?,25%,24%
COc1ccc(CN2CCN(C(=O)CCC(=O)Nc3nnc(C4CCCCC4)s3)CC2)cc1F,-11,12µM*,-6,-3%[46.1 µM],-27%,-28%[46.1 µM]
Cc1[nH]n(-c2ccccc2)c(=O)c1C=NCc1ccncc1,10,-3%,11,21%,21%,5%[46.1 µM]
CC1CCN(c2ccc3nnc(CCC(=O)NCc4ccco4)n3n2)CC1,6,?,12,nt,-20%,nt
c1ccc(CCNc2nc(-c3ccccn3)nc3ccccc23)cc1,15,1.7µM*,2,?,1µM*,?
Cc1[nH]c2ccccc2c1C(=O)COC(=O)C1CCC1,40,-16%,23*,11%[46.1 µM],25%,-6%[46.1 µM]
Cc1ccnc(NC(=O)/C=C/c2ccccc2Cl)c1,+,97%,59*,?,122%,2.6µM*
COc1cccc(OCc2nc(-c3cccc([N+](=O)[O-])c3)no2)c1,46,-4%,25*,6%[46.1 µM],16%,5%[46.1 µM]
OCCN1CCN(Cc2cc(Br)cc(Br)c2O)CC1,-10,5%,-5,-2%,0%,?
Nc1nonc1OCCc1ccccc1,36,51%,12*,4%,48%,6%
CCN(CC)S(=O)(=O)c1ccc(S(=O)(=O)N2CCC(C(=O)NC3CCN(Cc4ccccc4)CC3)CC2)cc1,2,?,-1,nt,-11%,?
COc1cccc(CNc2nc3nc(C)c(Cl)c(C)n3n2)c1,48*,23%,35*,18%,76%,?
O=C(CCc1ccccc1)N1C[C@H]2C[C@@H](C1)c1cccc(=O)n1C2,-10,?,-2,nt,-9%,nt
COc1ccc(N(C(=O)CNC(=O)c2cccs2)C(C(=O)NC2CCCC2)c2ccncc2)cc1 (stereo not given),-4,13µM*,-4,-5%[46.1 µM],-5%,13%[46.1 µM]
NC(=O)CSc1nc2scc(-c3ccco3)c2c(=O)n1-c1ccccc1,-9,nt,0,-4%,-6%,-9%
CC(C)COC(=O)Cn1nnc2sc(-c3ccccc3)cc2c1=O,nt,nt,nt,30%[46.1 µM],nt,-1%[46.1 µM]
COc1ccc(NC(=O)O/N=C/c2c(C)nn(C(C)(C)C)c2C)cc1,45,281%,29*,nt,153%,nt
Cc1ccc(C(=O)CCNc2ccc(Br)cc2)o1,62*,11%,27*,6%,6%,28%
COc1ccccc1CN1CCCC(C(=O)c2ccccc2OC)C1 (stereo not given),-7,?,-1,?,-27%,?
COCCCNC(=O)CSc1nc2cc3c(cc2c(=O)n1CCCCCC(=O)NCCc1ccc(OC)c(OC)c1)OCO3,nt,nt,nt,15%[46.1 µM],nt,nt
Cc1cccc(OCC(=O)Nc2cc(Cl)ccc2-n2cncn2)c1C,nt,?,nt,1%,?,-2%[46.1 µM]
COCCN(C(=O)COC(=O)c1cc2c(s1)CCC2)c1c(N)n(Cc2ccccc2)c(=O)[nH]c1=O,nt,?,nt,0%,?,?
